Screens as filed in PubChem.
Most compounds without a hit are left out; they make up all but 12% or so of the library.
HP1b chromo inh: HP1-beta chromodomain-methylated histone interaction inhibition; AlphaScreen HP1-beta / biotin-H3K9me3 peptide binding; Potency, µM (highest dose often 114 µM), inactives show at the top dose activity change, negative = inhibition, most hits filed as inhibitors; 0.56% of 390,000 active; AID 540317; further: nearly all actives have a fitted effect of over 70% in size
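AlphaScreen: HP1-beta (50 nM) preformed 30 min with biotin-H3(1-18)K9me3 peptide (50 nM) in PBS pH 7.4, 0.01% Tween-20. Compound added for 30 min at RT, then streptavidin donor/nickel chelate acceptor beads (10 ug/mL) for 30 min.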
G9a inh: blocks human histone lysine methyltransferase G9a. 8.8% of 350,000 active. G9a H3K9 monomethylation, AlphaScreen, 2 h. Potency, µM (highest dose often 102 µM), without a hit: at the top dose activity, negative = inhibition, actives largely listed as inhibitors. Q96KQ7. AID 504332; further: on the % scale 0 is the no-effect control and ±100 the full control effect; nearly all actives have a fitted effect of over 75% in size
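Quantitative HTS format: methyltransferase activity on a biotin-tagged H3K9 peptide is measured by AlphaScreen, using a rabbit anti-monomethyl-H3K9 antibody with streptavidin donor and anti-IgG acceptor beads. Final levels are 20 nM enzyme, 500 nM peptide, 20 uM SAM; 2 h RT.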
BAZ2B block: BAZ2B (human) inhibition; AlphaScreen BAZ2B-H3K14Ac peptide displacement; Potency, µM (highest dose often 114 µM), for the others: top-dose activity change, negative = inhibition, actives largely listed as inhibitors; 4.4% of 360,000 active; further: on the % scale 0 is the no-effect control and ±100 the full control effect; nearly all actives have a fitted effect of over 60% in size
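BAZ2B 50 nM plus b-H3(5-23)K14Ac 50 nM, PBS pH 7.4/0.01% Tween-20, 30 min RT; compound added (max 110 uM), 30 min RT; streptavidin donor/Ni-chelate acceptor beads 10 ug/mL final, 20 min dark; AlphaScreen read.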
JMJD2A Tudor: JMJD2A Tudor domain (human) inhibition; AlphaScreen JMJD2A-Tudor / H3K4me3 peptide binding; O75164; Potency, µM (doses to about 114 µM), inactives show at the top dose activity change, negative = inhibition, hits mostly inhibitors; 4.4% of 390,000 active; further: on the % scale 0 is the no-effect control and ±100 the full control effect; nearly all actives have a fitted effect of over 50% in size
Target sequence (O75164 whole entry, looked up, the tested form may be a part): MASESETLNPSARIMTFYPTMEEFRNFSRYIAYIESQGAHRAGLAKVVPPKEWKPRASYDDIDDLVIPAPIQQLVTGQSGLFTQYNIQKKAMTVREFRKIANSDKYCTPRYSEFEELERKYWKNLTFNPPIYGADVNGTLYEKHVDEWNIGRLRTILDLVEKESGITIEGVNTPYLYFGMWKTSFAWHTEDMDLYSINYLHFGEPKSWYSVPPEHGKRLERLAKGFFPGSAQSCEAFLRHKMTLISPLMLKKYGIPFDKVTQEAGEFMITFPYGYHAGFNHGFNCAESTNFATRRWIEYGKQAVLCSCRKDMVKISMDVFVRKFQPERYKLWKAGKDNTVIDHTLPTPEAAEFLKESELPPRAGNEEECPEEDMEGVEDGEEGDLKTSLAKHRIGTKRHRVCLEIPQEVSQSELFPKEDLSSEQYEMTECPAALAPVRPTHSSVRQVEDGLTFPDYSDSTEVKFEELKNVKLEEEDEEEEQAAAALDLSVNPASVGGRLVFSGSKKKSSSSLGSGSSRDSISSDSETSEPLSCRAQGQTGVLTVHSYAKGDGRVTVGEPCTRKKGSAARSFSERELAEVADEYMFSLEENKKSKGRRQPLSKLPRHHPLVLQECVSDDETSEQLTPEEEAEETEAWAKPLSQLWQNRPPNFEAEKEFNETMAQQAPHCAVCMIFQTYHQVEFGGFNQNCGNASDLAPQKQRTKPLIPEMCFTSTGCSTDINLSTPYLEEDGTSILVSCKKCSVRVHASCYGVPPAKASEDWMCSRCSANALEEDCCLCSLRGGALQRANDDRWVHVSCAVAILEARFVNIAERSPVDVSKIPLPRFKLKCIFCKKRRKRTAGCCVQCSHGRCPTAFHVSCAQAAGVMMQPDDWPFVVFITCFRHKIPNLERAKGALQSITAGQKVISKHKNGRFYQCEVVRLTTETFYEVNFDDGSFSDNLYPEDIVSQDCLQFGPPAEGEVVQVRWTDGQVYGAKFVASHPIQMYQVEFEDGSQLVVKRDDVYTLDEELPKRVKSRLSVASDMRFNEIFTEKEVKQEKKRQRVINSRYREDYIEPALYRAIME
L3MBTL1 block: inhibitors of human L3MBTL1 | 0.66% of 230,000 active | AID 485360 | Potency, µM (top dose mostly 57.1 µM), for the others: at the highest dose activity, negative = inhibition, usual class: inhibitors | Q9Y468 | AlphaScreen L3MBTL1–H3K9me1 peptide binding; further: on the % scale 0 is the no-effect control and ±100 the full control effect; nearly all actives have a fitted effect of over 60% in size
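AlphaScreen assay: L3MBTL1 (50 nM final) was preincubated 30 min at room temperature with biotinylated H3(1-15)K9me1 peptide (75 nM final), then 30 min with library compounds; streptavidin donor and nickel chelate acceptor beads (10 ug/mL final) added, 30 min dark.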
Sfp PPTase inh: blocks B. subtilis Sfp PPTase activity; Biochemical Sfp PPTase activity, qHTS; Potency, µM, for inactives: largest response in the series, negative = inhibition, most hits filed as inhibitors; 3.5% of 310,000 active; AID 1490;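 further: the enzyme is Sfp with the accession as filed and its product quenches rhodamine fluorescence; 0% = enzyme reaction without inhibitor and -100% = no enzyme wells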
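Compounds were incubated with enzyme (final 15 nM) for 15 min at room temperature before substrate addition started the reaction. Fluorescence at 525 nm excitation, 598 nm emission was recorded immediately and after 30 minutes.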
* hit, by the source's call; u = inconclusive; x = no result given; [ ] = remark or other dose. The call rests on the fitted dose curve; in most records, active means well fitted curve in the direction sought with a large enough effect; inconclusive means small, poorly fitted or top-dose-only effect, or another doubt; inactive means no such curve, though single readings can be large; an effect the other way counts as inactive or inconclusive. Potency means the concentration at half of the fitted maximal effect.

SMILES	HP1b chromo inh	G9a inh	BAZ2B block	JMJD2A Tudor	L3MBTL1 block	Sfp PPTase inh
COc1ccc(NC(=O)c2nc(-c3ccc(C)cc3)n3c2CCCCC3)cc1	26.5%	u	-27.7%	-23.0%	x	x
N=C(CC(O)COc1ccccc1-c1ccccc1)N1CCCCC1 (stereo not given)	x	23.8%[59 µM]	x	x	x	9.2%
S=c1nc[nH]c2c1ncn2-c1ccc(Cl)cc1	u	x	x	50.1µM*	x	x
COC(=O)C(=Cc1ccc(-c2ccsc2C(=O)OC)o1)C(=O)OC	34.6%	-2.9%	-2.4%	-16.4%	-5.4%	-2.6%
Cc1c(CN2CCC(CO)(CCOc3ccccc3)CC2)[nH]c2c(Cl)cccc12	-4.6%	50.1µM*	u	-19.1%[11.4 µM]	u	-23.1%
CCOc1cc2[nH]c(=S)n(CCCN3CCOCC3)c(=O)c2cc1OCC	8.8%	-47.5%[12.7 µM]	1.4%	56.2µM*	-2.7%[11.4 µM]	-8.0%
CC(C)CCNC(=O)[C@H](CC(C)C)NC(=O)[C@H]1O[C@@H]1C(=O)O	x	35.5µM*	1.5%	x	0.1%	18.3%
Cc1nc(Nc2ccccc2Cl)sc1C(=O)Nc1ccccc1	22.4%	28.2µM*	u	-19.9%	3.2%	-13.9%
CC(C)(C)c1nnc(NS(=O)(=O)c2ccc([N+](=O)[O-])cc2)s1	-13.2%	10µM*	-2.6%	-28.9%	-4.9%	-70.7%
CCOc1ccc(-n2cc(-c3ccccc3)c3c(N4CCC(C)CC4)ncnc32)cc1	14.2%	0.6%[59 µM]	u	-30.9%	x	x
Cc1nc(N2CCN(C)CC2)c2cc(-c3ccccc3)sc2n1	27.8%	50.1µM*	16.2%	-11.0%	x	u
Cc1onc(-c2ccccc2)c1C(=O)NNC(=S)NC(=O)/C=C/c1cccs1	2.1%	12.6µM*	7.1%	-21.9%	9.0%	25.7%
CC(=O)OCC(=O)N1N=C(c2ccc3ccccc3c2)CC1c1ccccc1 (stereo not given)	26.3%	-8.8%	-18.9%	-17.5%	1.2%	25.1µM*
O=C(COc1ccccc1O)Nc1ccccc1Cl	27.5%	-60.0%[2.33 µM]	5.7%	12.0%	44.6%	12.1%
Cc1cccc(NS(=O)(=O)c2ccc(NC(=O)N3CCCC3)cc2)c1	8.8%[57 µM]	6.0%[59 µM]	5.9%	-17.7%	x	x
C=CCN=Cc1c(C)[nH]n(-c2ccccc2)c1=O	-3.2%	-0.1%	-0.5%	-0.7%	x	21.6%
COc1ccc(C(=O)/C=C/NCc2ccc(C)cc2)cc1	46.9%	x	x	-1.5%[11.4 µM]	x	x
COc1ccc(N=Cc2nc(-c3ccccc3)oc2OC(=O)c2ccccc2)cc1	78.2%	14.2%[59 µM]	9.2%	17.0%	10.6%	-17.1%
COc1cc2c(cc1OC)C(CC#N)=NC(C)(C)C2	-4.7%	u	-7.6%	-20.3%	x	79.4µM*
COc1cc(C(C)=O)ccc1OCc1cn(CC(=O)c2ccc(O)cc2)nn1	41.4%	x	x	22.4µM*	x	x
C#CCOCCOCCOCCNc1nc(N2CCN(C(=O)[C@H](CCC(=O)O)n3cc([C@@H](N)[C@H](C)CC)nn3)CC2)nc(N2CCN(C(=O)[C@H](CCC(=O)O)n3cc([C@@H](N)CCSC)nn3)CC2)n1	49.2%	x	x	50.1µM*	u	x
Cc1ccc(CN2CCc3nc(N4CCN(C)CC4)ncc3C2)s1	30.5%	u	u	u	x	x
COC(=O)c1nnn(CC(=O)Nc2c(C)cccc2C)c1N	8.0%	4.2%[59 µM]	2.1%	-10.9%	x	x
CSc1ccc(C2C(C#N)=C(N)N(c3ccccc3)C3=C2C(=O)CCC3)cc1 (stereo not given)	-9.0%	u	u	u	x	-24.0%
COc1ccc(-c2csc(N(CC(C)C)C(=O)c3ccco3)n2)cc1	17.2%	4.6%[0.501 µM]	u	6.2%	3.6%[2.29 µM]	-1.8%
SMILES	HP1b chromo inh	G9a inh	BAZ2B block	JMJD2A Tudor	L3MBTL1 block	Sfp PPTase inh
Cc1cc(OCCCn2ccnc2)ccc1[N+](=O)[O-]	u	x	56.2µM*	6.31µM*	-1.0%	u
Cc1ccc(-c2nnn(CC(=O)N(Cc3cccs3)C(C(=O)NC(C)(C)C)c3ccc(C)o3)n2)o1 (stereo not given)	20.3%	u	-3.0%	-6.7%	-8.9%	-25.5%
O=c1cc2nc(-c3ccccc3F)nc(SCc3ccc(Br)cc3)n2[nH]1	9.2%	-11.9%[59 µM]	50.1µM*	u	x	x
CN1C(=O)c2ccccc2Sc2ccc(C(=O)O)cc21	21.3%	12.8%	7.8%	2.4%	x	15.0%
C#CCOCCOCCOCCNc1nc(N2CCN(C(=O)[C@H](CCC(=O)O)n3cc(CN)nn3)CC2)nc(N2CCN(C(=O)[C@H](CCC(=O)O)n3cc([C@@H](N)[C@H](C)CC)nn3)CC2)n1	5.7%	x	x	79.4µM*	2.0%	x
CC[n+]1c(/C=C/c2c[nH]c3ccccc23)ccc2cc(C)ccc21	-19.1%	35.5µM*	u	u	u	u
CCOC(=O)c1ccc(NC(=O)c2c(NCc3sccc3C)sc3c2CCC(C)C3)cc1 (stereo not given)	29.8%	u	-15.2%	-33.3%	x	x
O=C(N/N=C/c1cc(Br)c(O)c(Br)c1)c1cc2c(ccc3ccccc32)o1	u	u	39.8µM*	79.4µM*	x	u
O=C(CCN1CCOCC1)c1ccccc1	37.1%	44.7µM*	2.3%	-8.3%	x	11.9%
COc1cccc(-c2cc(C(=O)NC3CC3)c3ccccc3n2)c1	26.1%	x	-8.2%	-1.4%	x	12.9%
COC(=O)c1cc(NCc2ccccc2F)ccc1N1CCOCC1	8.5%	44.7µM*	-12.1%	-24.5%	-6.2%	-11.2%
C[C@@]12C=Cc3occc3[C@H]1CC[C@@]13C[C@@H](CC[C@H]12)[C@@](O)(CO)C3	x	x	x	x	x	-17.4%
